Assay results from PubChem BioAssay (EPA / NIEHS).
Records with an inconclusive call do not appear. Active and inactive are the calls of the source. Rule for the calls: active = hit-call score of the fitted dose curve at least 0.9, where 1 is the maximum; inconclusive = response in the unintended direction; inactive = score below 0.9.

Experiment: CCTE_Mundy_HCI_hNP1_Pro_ResponderAvgInten: CCTE's Proliferation Assay in human neuroprogenitor cells, Mundy Lab (AID 2284224)
Description: CCTE_Mundy_HCI_hNP1_Pro is a multiplexed, cell-based-readout assay that uses neural stem cells derived from a neuroepithelial cell lineage of WA09 embryonic cells with measurements taken at 26.25 hours after chemical dosing in a microplate: 96-well plate.CCTE_Mundy_HCI_hNP1_Pro_ResponderAvgInten is one of three components of the CCTE_Mundy_HCI_hNP1_Pro assay. It measures proliferation related to percentage of BrdU positive cells using High Content Imaging of fluorescently labelled markers.Data from the assay component CCTE_Mundy_HCI_hNP1_Pro_ResponderAvgInten was analyzed at the endpoint CCTE_Mundy_HCI_hNP1_Pro_ResponderAvgInten in the positive analysis fitting direction relative to DMSO as the negative control and baseline of activity. Using a type of growth reporter, loss -of-signal activity can be used to understand viability effects.
Human neural progenitor cells (hNP1) were obtained as cryopreserved cells from ArunA Biomedical, Athens Georgia. Cells are plated on pre-coated poly-L-ornithine/laminin clear bottom and opaque 96 well plates (day 0). Plates are placed in a 37 °C, 5% CO2 incubator for 40 to 44 hours at which time plates are removed from the incubator and 10 uL of a freshly made chemical solution is added to each well. Twenty hours after the addition of the chemicals, the clear plates are removed from the incubator and 11 uL of a BrdU solution is added to each well. The plates are returned to the incubator for four hours. After four hours, the plates are fixed with a 4% paraformaldehyde solution.

SMILES | outcome | AC50
CCOP(=O)(OCC)OC(Cl)C(Cl)(Cl)Cl (stereo not given) | inactive | –
C[n+]1ccc(-c2cc[n+](C)cc2)cc1 | – | 85.1 µM (active)
CC1(C)C(C=C(Cl)Cl)C1C(=O)O[C@H](C#N)c1cccc(Oc2ccccc2)c1 (stereo not given in full) | – | 23.3 µM (active)
CC1(C)C(C=C(Cl)c2ccc(Cl)cc2)C1C(=O)OC(C#N)c1ccc(F)c(Oc2ccccc2)c1 (stereo not given) | inactive | –
O=C(O)CNCP(=O)(O)O | inactive | –
CNC(=N[N+](=O)[O-])NCC1CCOC1 (stereo not given) | inactive | –
CC1(C)[C@H](C=C(Cl)Cl)[C@H]1C(=O)OCc1c(F)c(F)cc(F)c1F | – | 22 µM (active)
COP(=O)(OC)SCN1C(=O)c2ccccc2C1=O | inactive | –
CCOP(=O)(OCC)SCSCC | inactive | –
CC(=O)[O-].[Tl+] | inactive | –
[CH3][Hg][Cl] | – | 2.12 µM (active)
CC1(C)[C@H](C(=O)O[C@H](C#N)c2cccc(Oc3ccccc3)c2)[C@@H]1C=C(Br)Br | inactive | –
C[C@@]1(CO)[C@H](O)CC[C@@]2(C)[C@H]1CC[C@H]1C[C@@H]3C[C@@]12CC[C@]3(O)CO | inactive | –
O.O.O.O.O.[Cd+2].[Cd+2].[Cl-].[Cl-].[Cl-].[Cl-] | inactive | –
Cn1nc(C(F)(F)F)c(CS(=O)(=O)C2=NOC(C)(C)C2)c1OC(F)F | inactive | –
CCC[CH2][Sn]([CH2]CCC)([CH2]CCC)[O][Sn]([CH2]CCC)([CH2]CCC)[CH2]CCC | – | 0.125 µM (active)
CCOP(=S)(OCC)SCS(=O)C(C)(C)C (stereo not given) | inactive | –
CC1(C)[C@@H](C=C(Cl)Cl)[C@@H]1C(=O)O[C@@H](C#N)c1ccc(F)c(Oc2ccccc2)c1 | inactive | –
O=[As]O | – | 2.79 µM (active)
CCOP(=O)(Oc1cnc(C(C)(C)C)nc1)OC(C)C (stereo not given) | inactive | –
